# Measured values: article PMC11102866, “Nucleosome-bound NR5A2 structure reveals pioneer factor mechanism by DNA minor groove anchor competition”
# Residue numbers refer to the chain shown, from its start. Numbers in names are those of the source.
# B1: 113 (nucleosome)
# DNA 1: ATCCTGGAGAATCCCGGTGCCGAGGCCGCTCAATTGGTCGTAGACAGCTCTAGCACCGCTTAAACGCACGTACGCGCTGTCCCCCGCGTTTTAACCGCCAAGGGGATTACTCCCTTCAAGGCCAGCACGTGTCAGATATATACATCCTGTGAT
# DNA 2: ATCACAGGATGTATATATCTGACACGTGCTGGCCTTGAAGGGAGTAATCCCCTTGGCGGTTAAAACGCGGGGGACAGCGCGTACGTGCGTTTAAGCGGTGCTAGAGCTGTCTACGACCAATTGAGCGGCCTCGGCACCGGGATTCTCCAGGAT
# modifications: reconstituted with mouse histones H2A, H2B, H3.3 and H4
# B2: 114 (nucleosome)
# DNA 1: B1 DNA 1 with T116A, C117T, A118C, G120A, C122G, A124C, G125A
# DNA 2: B1 DNA 2 with C29T, T30G, G32C, C34T, T36G, G37A, A38T
# modifications: reconstituted with mouse histones H2A, H2B, H3.3 and H4
# B3: 115 (nucleosome)
# DNA 1: ATCCTGGAGAATCCCGGTGCCGAGGCCGCTCAATTGGTCGTAGACAGCTCTAGCACCGCTTAAACGCACGTACGCGCTGTCCCCCGCGTTTTAACCGCCAAGGGGATTACTCCCTAGTCAAGGCCAACGTGTCAGATATATACATCCTGTGAT
# DNA 2: ATCACAGGATGTATATATCTGACACGTTGGCCTTGACTAGGGAGTAATCCCCTTGGCGGTTAAAACGCGGGGGACAGCGCGTACGTGCGTTTAAGCGGTGCTAGAGCTGTCTACGACCAATTGAGCGGCCTCGGCACCGGGATTCTCCAGGAT
# modifications: reconstituted with mouse histones H2A, H2B, H3.3 and H4
# B4: 116 (nucleosome)
# DNA 1: B3 DNA 1 with C119T, A120C, G122A, C124G, A126C
# DNA 2: B3 DNA 2 with T28G, G30C, C32T, T34G, G35A
# modifications: reconstituted with mouse histones H2A, H2B, H3.3 and H4
# B5: 117 (nucleosome)
# DNA 1: B3 DNA 1 with A120T, A121C, G122A, G123A, C124G, C125G, A126C, A127C, C128A
# DNA 2: B3 DNA 2 with G26T, T27G, T28G, G29C, G30C, C31T, C32T, T33G, T34A
# modifications: reconstituted with mouse histones H2A, H2B, H3.3 and H4
# B6: 118 (nucleosome)
# DNA 1: B3 DNA 1 with A120T, A121T, G122C, G123A, C124A, C125G, A126G, A127C, G129A
# DNA 2: B3 DNA 2 with C25T, T27G, T28C, G29C, G30T, C31T, C32G, T33A, T34A
# modifications: reconstituted with mouse histones H2A, H2B, H3.3 and H4
# B7: 119 (nucleosome)
# DNA 1: B3 DNA 1 with A120T, A121C, G122T, G123C, C124A, C125A, A126G, A127G, G129C, T130A
# DNA 2: B3 DNA 2 with A24T, C25G, T27C, T28C, G29T, G30T, C31G, C32A, T33G, T34A
# modifications: reconstituted with mouse histones H2A, H2B, H3.3 and H4
# B8: 120 (nucleosome)
# DNA 1: B3 DNA 1 with A120T, A121C, G122C, G123T, C125A, A127G, C128G, G129C, T130C, G131A
# DNA 2: B3 DNA 2 with C23T, A24G, C25G, G26C, T27C, G29T, C31A, C32G, T33G, T34A
# modifications: reconstituted with mouse histones H2A, H2B, H3.3 and H4
# B9: 121 (nucleosome)
# DNA 1: B3 DNA 1 with A120T, A121C, G122C, G123A, C124T, C128G, T130C, G131C, T132A
# DNA 2: B3 DNA 2 with A22T, C23G, A24G, G26C, G30A, C31T, C32G, T33G, T34A
# modifications: reconstituted with mouse histones H2A, H2B, H3.3 and H4
# B10: 14 (nucleosome)
# DNA 1: ATCCTGGAGAATCCCGTCAAGGCCACCGCTCAATTGGTCGTAGACAGCTCTAGCACCGCTTAAACGCACGTACGCGCTGTCCCCCGCGTTTTAACCGCCAAGGGGATTACTCCCTAGTCTCCAGGCACGTGTCAGATATATACATCCTGTGAT
# DNA 2: ATCACAGGATGTATATATCTGACACGTGCCTGGAGACTAGGGAGTAATCCCCTTGGCGGTTAAAACGCGGGGGACAGCGCGTACGTGCGTTTAAGCGGTGCTAGAGCTGTCTACGACCAATTGAGCGGTGGCCTTGACGGGATTCTCCAGGAT
# modifications: reconstituted with mouse histones H2A, H2B, H3.3 and H4
# B11: 122 (nucleosome)
# DNA 1: ATCCTGGAGAATCCCGGTGCCGAGGCCGCTCAATTGGTCGTAGACAGCTCTAGCACCGCTTAAACGCACGTACGCGCTGTCCCCCGCGTTTTAACCGCCAAGGGGATTACTCCCTAGTCTCCAGTCAAGGCCAAGATATATACATCCTGTGAT
# DNA 2: ATCACAGGATGTATATATCTTGGCCTTGACTGGAGACTAGGGAGTAATCCCCTTGGCGGTTAAAACGCGGGGGACAGCGCGTACGTGCGTTTAAGCGGTGCTAGAGCTGTCTACGACCAATTGAGCGGCCTCGGCACCGGGATTCTCCAGGAT
# modifications: reconstituted with mouse histones H2A, H2B, H3.3 and H4
# B12: 123 (nucleosome)
# DNA 1: B11 DNA 1 with T125G, C126T, A127C, G129A, C131G, A133C
# DNA 2: B11 DNA 2 with T21G, G23C, C25T, T27G, G28A, A29C
# modifications: reconstituted with mouse histones H2A, H2B, H3.3 and H4
# B13: 124 (nucleosome)
# DNA 1: B11 DNA 1 with T125G, A127T, A128C, G129A, G130A, C131G, C132G, A133C, A134C, G135A
# DNA 2: B11 DNA 2 with C19T, T20G, T21G, G22C, G23C, C24T, C25T, T26G, T27A, A29C
# modifications: reconstituted with mouse histones H2A, H2B, H3.3 and H4
# B14: 125 (nucleosome)
# DNA 1: B11 DNA 1 with T125G, A128T, G129C, G130A, C131A, C132G, A133G, A134C, G135C
# DNA 2: B11 DNA 2 with C19G, T20G, T21C, G22C, G23T, C24T, C25G, T26A, A29C
# modifications: reconstituted with mouse histones H2A, H2B, H3.3 and H4
# B15: 126 (nucleosome)
# DNA 1: ATCCTGGAGAATCCCGGTGCCGAGGCCGCTCAATTGGTCGTAGACAGCTCTAGCACCGCTTAAACGCACGTACGCGCTGTCCCCCGCGTTTTAACCGCCAAGGGGATTACTCCCTAGTCTCCAGGCACTCAAGGCCAATATACATCCTGTGAT
# DNA 2: ATCACAGGATGTATATTGGCCTTGAGTGCCTGGAGACTAGGGAGTAATCCCCTTGGCGGTTAAAACGCGGGGGACAGCGCGTACGTGCGTTTAAGCGGTGCTAGAGCTGTCTACGACCAATTGAGCGGCCTCGGCACCGGGATTCTCCAGGAT
# modifications: reconstituted with mouse histones H2A, H2B, H3.3 and H4
# Molecular target: NR5A2 wild type;histone octamer (Homo sapiens;, UniProt O00482;C0HKE1;Q6ZWY9;P84244;P62806 1-541;2-130;2-126;2-136;2-103, |)
# Assay: SeEN-seq (EMSA of nucleosome library followed by sequencing); 0.8 uM human NR5A2; 20 mM Tris-HCl pH 7.5, 120 mM NaCl, 1 mM MgCl2, 10 uM ZnCl2, 1 mM DTT, 100 ug/ml BSA, room temperature, 30 min; 0.1 uM nucleosome library; high values mean tight binding
row,Binder,binding signal
1,B1,"0.896 log2 enrichment (bound/unbound, relative to Widom 601)"
2,B2,"1.13 log2 enrichment (bound/unbound, relative to Widom 601)"
3,B3,"0.998 log2 enrichment (bound/unbound, relative to Widom 601)"
4,B4,"1.39 log2 enrichment (bound/unbound, relative to Widom 601)"
5,B5,"1.13 log2 enrichment (bound/unbound, relative to Widom 601)"
6,B6,"1.08 log2 enrichment (bound/unbound, relative to Widom 601)"
7,B7,"0.607 log2 enrichment (bound/unbound, relative to Widom 601)"
8,B8,"0.677 log2 enrichment (bound/unbound, relative to Widom 601)"
9,B9,"0.664 log2 enrichment (bound/unbound, relative to Widom 601)"
10,B10,"3.44 log2 enrichment (bound/unbound, relative to Widom 601)"
11,B11,"0.909 log2 enrichment (bound/unbound, relative to Widom 601)"
12,B12,"1.01 log2 enrichment (bound/unbound, relative to Widom 601)"
13,B13,"3.87 log2 enrichment (bound/unbound, relative to Widom 601)"
14,B14,"4.55 log2 enrichment (bound/unbound, relative to Widom 601)"
15,B15,"4.66 log2 enrichment (bound/unbound, relative to Widom 601)"

# Molecular target: mouse Nr5a2 wild type;histone octamer (Mus musculus;, UniProt P45448;C0HKE1;Q6ZWY9;P84244;P62806 1-560;2-130;2-126;2-136;2-103, |)
# Assay: SeEN-seq (EMSA of nucleosome library followed by sequencing); 1.2 uM mouse Nr5a2; 20 mM Tris-HCl pH 7.5, 120 mM NaCl, 1 mM MgCl2, 10 uM ZnCl2, 1 mM DTT, 100 ug/ml BSA, room temperature, 30 min; 0.1 uM nucleosome library; high values mean tight binding
row,Binder,binding signal
1,B1,"0.869 log2 enrichment (bound/unbound, relative to Widom 601)"
2,B2,"1.08 log2 enrichment (bound/unbound, relative to Widom 601)"
3,B3,"1.02 log2 enrichment (bound/unbound, relative to Widom 601)"
4,B4,"2.15 log2 enrichment (bound/unbound, relative to Widom 601)"
5,B5,"1.34 log2 enrichment (bound/unbound, relative to Widom 601)"
6,B6,"1.4 log2 enrichment (bound/unbound, relative to Widom 601)"
7,B7,"0.776 log2 enrichment (bound/unbound, relative to Widom 601)"
8,B8,"0.768 log2 enrichment (bound/unbound, relative to Widom 601)"
9,B9,"0.599 log2 enrichment (bound/unbound, relative to Widom 601)"
10,B10,"2.91 log2 enrichment (bound/unbound, relative to Widom 601)"
11,B11,"0.939 log2 enrichment (bound/unbound, relative to Widom 601)"
12,B12,"1.41 log2 enrichment (bound/unbound, relative to Widom 601)"
13,B13,"2.91 log2 enrichment (bound/unbound, relative to Widom 601)"
14,B14,"3.58 log2 enrichment (bound/unbound, relative to Widom 601)"
15,B15,"3.59 log2 enrichment (bound/unbound, relative to Widom 601)"
